Measurements as given in PubChem BioAssay AID1159580 (chemical genetic matrix, 2015).
Values joined by “and” are separate entries in the source; they are usually repeats but may differ in a detail not shown here. Equal values may be shown once. The campaign covered roughly 5,500 compounds. About 2,000 (36%) were called active. Another 18% or so got no clear call; they are omitted. Rule as the data show it: active = normalized growth mostly below about 0.91 (no sharp cut-off); inconclusive = no clear call, values can overlap the other calls; inactive = mostly above about 0.92. This is one part of the list.

Test: chemical genetic growth profiling, strain panel (AID 1159580);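 also: tested at 20 µM; growth read once vehicle control cultures reached saturation at 30 °C; 1 = growth at the plate median or of vehicle wells; lower values mean less growth of the strain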
Settings: growth OD

Measured: normalized growth

C[C@]12[C@H](O)CC3C(CC[C@@H]4C[C@@H](O)CC[C@]34C)[C@@]1(O)CC[C@@H]2C1=CC(=O)OC1 (stereo partly drawn)
inactive: S. cerevisiae deletion strains, locus YBR021W, strain FUR4, active compounds read low 1.05 | S. cerevisiae deletion strains, locus YBR229C, strain ROT2, active compounds read low 1.01 | S. cerevisiae deletion strains, locus YCL029C, strain bik1, active compounds read low 0.992 | S. cerevisiae deletion strains, locus YDL035C, strain GPR1, active compounds read low 1.07 | S. cerevisiae deletion strains, locus YDL074C, strain BRE1, active compounds read low 1.07 | S. cerevisiae deletion strains, locus YDL101C, strain DUN1, active compounds read low 1.01 | S. cerevisiae deletion strains, locus YDL134C, strain PPH21, active compounds read low 0.997 | S. cerevisiae deletion strains, locus YDL185W, strain tfp1, active compounds read low 0.987 | S. cerevisiae deletion strains, locus YDL192W, strain arf1, active compounds read low 1 | S. cerevisiae deletion strains, locus YDR101C, strain arx1, active compounds read low 1.01 | S. cerevisiae deletion strains, locus YDR162C, strain NBP2, active compounds read low 1.01 | S. cerevisiae deletion strains, locus YDR318W, strain mcm21, active compounds read low 0.999 | S. cerevisiae deletion strains, locus YDR388W, active compounds read low 0.976 | S. cerevisiae deletion strains, locus YDR502C, strain sam2, active compounds read low 0.971 | S. cerevisiae deletion strains, locus YER110C, active compounds read low 0.974 | S. cerevisiae deletion strains, locus YER155C, strain BEM2, active compounds read low 0.998 | S. cerevisiae deletion strains, locus YER167W, strain BCK2, active compounds read low 1.02 | S. cerevisiae deletion strains, locus YGL078C, strain dbp3, active compounds read low 0.979 | S. cerevisiae deletion strains, locus YGL086W, strain mad1, active compounds read low 0.983 | S. cerevisiae deletion strains, locus YGL248W, strain PDE1, active compounds read low 1.01 | S. cerevisiae deletion strains, locus YGR078C, strain PAC10, active compounds read low 1.01 | S. cerevisiae deletion strains, locus YGR135W, strain pre9, active compounds read low 0.941 | S. cerevisiae deletion strains, locus YGR252W, strain gcn5, active compounds read low 0.923 | S. cerevisiae deletion strains, locus YHR030C, strain SLT2, active compounds read low 1.01 and 1 | S. cerevisiae deletion strains, locus YHR079C, strain IRE1 (second series), active compounds read low 0.98 | S. cerevisiae deletion strains, locus YHR079C, strain IRE1, active compounds read low 0.993 | S. cerevisiae deletion strains, locus YHR094C, strain hxt1, active compounds read low 0.976 | S. cerevisiae deletion strains, locus YHR129C, strain ARP1, active compounds read low 1.01 | S. cerevisiae deletion strains, locus YHR200W, strain rpn10, active compounds read low 0.968 | S. cerevisiae deletion strains, locus YIL066C, strain RNR3, active compounds read low 1.04 | S. cerevisiae deletion strains, locus YIL073C, strain SPO22, active compounds read low 1 | S. cerevisiae deletion strains, locus YIL125W, strain kgd1, active compounds read low 0.984 | S. cerevisiae deletion strains, locus YIR030C, strain dcg1, active compounds read low 0.986 | S. cerevisiae deletion strains, locus YJL095W, strain BCK1, active compounds read low 0.999 and 0.994 | S. cerevisiae deletion strains, locus YJL134W, strain LCB3, active compounds read low 1.01 | S. cerevisiae deletion strains, locus YJL168C, strain set2, active compounds read low 0.994 | S. cerevisiae deletion strains, locus YJL187C, strain SWE1 (second series), active compounds read low 1.01 | S. cerevisiae deletion strains, locus YJR066W, strain TOR1, active compounds read low 0.903 | S. cerevisiae deletion strains, locus YKL009W, strain mrt4, active compounds read low 1.02 | S. cerevisiae deletion strains, locus YKL068W, active compounds read low 0.994 | S. cerevisiae deletion strains, locus YKL085W, strain MDH1 (second series), active compounds read low 0.975 | S. cerevisiae deletion strains, locus YKL085W, strain MDH1, active compounds read low 0.975 | S. cerevisiae deletion strains, locus YKR001C, strain vps1, active compounds read low 1.01 | S. cerevisiae deletion strains, locus YLR039C, strain RIC1, active compounds read low 1.05 | S. cerevisiae deletion strains, locus YLR058C, strain SHM2, active compounds read low 1.02 | S. cerevisiae deletion strains, locus YLR102C, strain apc9, active compounds read low 0.982 | S. cerevisiae deletion strains, locus YLR113W, strain HOG1, active compounds read low 1.03 | S. cerevisiae deletion strains, locus YLR262C, strain YPT6, active compounds read low 1.09 | S. cerevisiae deletion strains, locus YLR268W, strain sec22, active compounds read low 1.01 | S. cerevisiae deletion strains, locus YLR342W, strain FKS1 (second series), active compounds read low 1.05 | S. cerevisiae deletion strains, locus YLR371W, strain rom2, active compounds read low 0.996 | S. cerevisiae deletion strains, locus YLR418C, strain cdc73, active compounds read low 0.955 | S. cerevisiae deletion strains, locus YML016C, strain PPZ1, active compounds read low 1.02 | S. cerevisiae deletion strains, locus YML032C, strain rad52, active compounds read low 0.998 | S. cerevisiae deletion strains, locus YML124C, strain tub3, active compounds read low 0.986 | S. cerevisiae deletion strains, locus YMR078C, strain ctf18, active compounds read low 0.979 | S. cerevisiae deletion strains, locus YMR223W, strain ubp8, active compounds read low 0.974 | S. cerevisiae deletion strains, locus YMR307W, strain GAS1, active compounds read low 1.13 | S. cerevisiae deletion strains, locus YNL067W, strain RPL9B, active compounds read low 0.99 | S. cerevisiae deletion strains, locus YNL153C, strain GIM3, active compounds read low 1 | S. cerevisiae deletion strains, locus YNL183C, strain NPR1, active compounds read low 0.924 | S. cerevisiae deletion strains, locus YNL233W, strain BNI4, active compounds read low 1 | S. cerevisiae deletion strains, locus YNL250W, strain rad50, active compounds read low 0.974 | S. cerevisiae deletion strains, locus YNL271C, strain bni1, active compounds read low 0.991 | S. cerevisiae deletion strains, locus YNL298W, strain CLA4, active compounds read low 1.01 | S. cerevisiae deletion strains, locus YNL307C, strain MCK1, active compounds read low 0.977 | S. cerevisiae deletion strains, locus YNR052C, strain pop2, active compounds read low 0.965 | S. cerevisiae deletion strains, locus YOL012C, strain htz1 0.887 | S. cerevisiae deletion strains, locus YOL147C, strain pex11, active compounds read low 0.99 | S. cerevisiae deletion strains, locus YOR061W, strain CKA2, active compounds read low 1.04 | S. cerevisiae deletion strains, locus YOR069W, strain VPS5, active compounds read low 1.01 | S. cerevisiae deletion strains, locus YOR136W, strain idh2, active compounds read low 0.952 | S. cerevisiae deletion strains, locus YOR144C, strain elg1, active compounds read low 0.987 | S. cerevisiae deletion strains, locus YOR184W, strain ser1, active compounds read low 1.03 | S. cerevisiae deletion strains, locus YOR231W, strain MKK1, active compounds read low 1 | S. cerevisiae deletion strains, locus YOR316C, strain cot1, active compounds read low 0.982 | S. cerevisiae deletion strains, locus YPL256C, strain CLN2, active compounds read low 0.982 | S. cerevisiae deletion strains, locus YPR119W, strain clb2, active compounds read low 0.985 | S. cerevisiae deletion strains, locus YPR141C, strain kar3, active compounds read low 0.983 | S. cerevisiae deletion strains, locus YPR163C, strain tif3, active compounds read low 0.988 | S. cerevisiae deletion strains, locus YPR167C, strain met16, active compounds read low 0.984 | S. cerevisiae deletion strains, strain wtn01, active compounds read low 0.998 | S. cerevisiae strains, strain wild type, active compounds read low 1.03
